# Data taken from PubChem BioAssay AID1345083 (National Center for Advancing Translational Sciences (NCATS), 2018).
# Among all 94,000 compounds or so, about 6,200 (6.6%) were called active. Entries that show only a call come without a potency. Inconclusive results (about 31%) are left out. Calls follow the shape of the dose curve; as a rule, active = well fitted inhibition curve with a large enough effect; inconclusive = small, poorly fitted or top-dose-only effect; inactive = flat fitted curve, though single readings scatter. For the sample, actives were picked, then their nearest neighbours and some compounds at random.
# Assay: Cytotoxic Profiling in HEK 293 Cell Line of Diverse Libraries Using Quantitative High-Throughput Screening; also: nearly all actives have a fitted effect of over 60% in size
# Details: HEK 293 viability, ATP luminescence (CellTiter-Glo), 48-72 h; series mostly up to 115 µM
# How it was run: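 Viability of HEK 293 cells, plated at 250 cells/well, was judged by cellular ATP after compound treatment for 48 or 72 hr. Luminescence was imaged 10 min after CellTiter-Glo addition at room temperature.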
# Potency is read from the fitted curve at half-maximal effect.
row,SMILES,Potency
1,Cn1c([C@H]2CCN(C3CCOCC3)C2)nc2ccccc21,inactive
2,CN1C[C@@H](NC(=O)c2ccc(C#N)cc2)C[C@H]1c1nc(-c2ccc(OC(F)(F)F)cc2)no1,22.4 µM (active)
3,CCN(C1CCOCC1)C1CN(C(=O)C2CCC2)C1,inactive
4,Cc1oc(-c2cccc(Cl)c2)nc1CN1CCCC(C(N)=O)C1 (centres undefined),inactive
5,Oc1ccccc1CN1CCOC[C@H]1c1ncc(-c2ccc(C(F)(F)F)cc2)[nH]1,70.8 µM (active)
6,O=C(c1cccnc1)N1C[C@@H](F)[C@@H](OCc2nc3ccc(C(F)(F)F)cc3[nH]2)C1,inactive
7,COCc1ccc2c(c1)c(OC(C)(C)C(=O)N1CCN(C)CC1)nn2Cc1cccnc1,inactive
8,Cc1nc(CCNS(=O)(=O)Cc2cccc(Cl)c2)no1,inactive
9,O=C(CCc1ccc2c(c1)CNCCO2)NCC1CC1,inactive
10,CC1Oc2ccc(NC(=O)c3ccc([N+](=O)[O-])cc3)cc2CN(Cc2ccccc2)C1=O (centres undefined),31.6 µM (active)
11,COC[C@@H]1CN(Cc2c(C)n[nH]c2C)C[C@H]1c1nc(C)no1,inactive
12,CC(C)S(=O)(=O)N1CCC(OCc2noc(C3CCCO3)n2)CC1 (centres undefined),inactive
13,CC(C)CNC(=O)c1nc2sccn2c1-c1ccncc1,inactive
14,COc1ccc(C(=O)N2CCCC(C(=O)N3CCCC(c4nc5ccncc5[nH]4)C3)C2)cc1 (centres undefined),inactive
15,N#Cc1cccc(C(=O)Nc2ccc([C@H]3OCC(=O)N(Cc4ccccc4)[C@@H]3CO)cc2)c1,inactive
16,CCN(C(=O)CCC(=O)N1CCc2c(c(-c3nncn3CC)nn2C)C1)c1ccccc1,inactive
17,CC(=O)N[C@@H]1[C@@H](NC(=O)Cc2cccs2)[C@H]2CCO[C@H]21,inactive
18,CN1CCCCCCN(S(=O)(=O)N(C)C)CCC1=O,inactive
19,CN1C[C@@H](NC(=O)CC(C)(C)C)C[C@H]1c1nc(Cc2ccccc2)no1,inactive
20,Cc1nn(-c2cccc(Br)c2)c(C)c1[C@@H]1C=C[C@@H](NS(=O)(=O)c2ccccc2)C1,44.7 µM (active)
21,CCNC(=O)N1CCC(n2c(C)cnc2C2CC2)CC1,inactive
22,NC(=O)[C@H](Cc1cccs1)NC(=O)[C@@H]1C[C@@H](NC(=O)c2cnccn2)CCN1C(=O)COCC(=O)O,inactive

row,SMILES,Potency
1,COCC1CN(C2CCC2)CC12CCN(C(=O)C1CCN(C(C)=O)CC1)CC2 (centres undefined),inactive
2,COc1ccc(-c2noc(CN3CCCC(C(=O)c4cccnc4)C3)n2)c(OC)c1OC (centres undefined),inactive
3,CCCN1C(=O)NC(CC(=O)N2CCC(O)(c3ccc(C)cn3)CC2)C1=O (centres undefined),inactive
4,O=C(NCc1ccccc1)c1ccc2nc(-c3ccnc(Cl)c3)oc2c1,inactive
5,COc1ccc(-c2ccc(C(=O)NCc3ccccc3Cl)cc2)nn1,inactive
6,CN(Cc1ccccc1)Cc1ccc(F)cc1,inactive
7,O=C(c1ccoc1)N1CCOc2ccc(CN3CCc4ccccc4C3)cc2C1,39.8 µM (active)
8,CN(C)CCNC(=O)[C@H]1C[C@@](C)(C(=O)O)N(C)[C@H]1c1ccc(Cl)cc1,inactive
9,Cc1nc(N2CCC(NC(=O)c3ccc4c(c3)OCO4)CC2)cc(C(F)(F)F)n1,inactive
10,O=[N+]([O-])c1cccc(-c2noc([C@@H]3C[C@@H](O)CN3Cc3cccc(OC(F)(F)F)c3)n2)c1,inactive
11,Cc1cn2nc(C(=O)NCc3cccs3)cc2c(N2CCCC2)n1,inactive
12,CC(C)C(=O)N1CCC(OC2CCN(Cc3ccccc3)CC2)CC1,inactive
13,O=C(c1cccc(F)c1)N1CCC(CCOc2ccc(F)cc2)C1 (centres undefined),44.7 µM (active)
14,Cc1cccc(-c2cccc(CN3CCC(NC(=O)Nc4ccccc4)CC3)c2)c1,22.4 µM (active)
15,O=C(NCc1cc2n(n1)CCCN(C1CCCCC1)C2)c1cccc(F)c1,inactive
16,CC(C)n1c(C2CCN(C(=O)Cc3cccc(F)c3)CC2)nn(C)c1=O,inactive
17,COc1ccc(C(=O)NCC23CCC=C2N(C)C(=O)CC3)cc1OC (centres undefined),inactive
18,CN1[C@@H](CCC(=O)NCc2ccccc2)CNC(=O)[C@@H]2[C@H]1CCN2Cc1csnn1,inactive
19,CC(=O)N1CCC([C@@H]2CN(Cc3cc(F)c(F)cc3F)C[C@H]2CO)CC1,inactive
20,CCCN1CCN(C(=O)C2CCCN(c3cnn(Cc4ccccc4)c(=O)c3)C2)CC1 (centres undefined),inactive
21,CN1CCN(C(=O)C(C)(C)Oc2nn(Cc3cccc(Cl)c3)c3ccccc23)CC1,70.8 µM (active)
22,CCn1cc(S(=O)(=O)N2CCc3nn(CC4CC4)c(=O)n3CC2)cn1,inactive

row,SMILES,Potency
1,CC(=O)NC1(C)CCN(Cc2cccc(-c3ccc(C(=O)c4ccccc4)cc3)c2)C1 (centres undefined),39.8 µM (active)
2,COc1ccc(C(=O)N2CCCC(c3nc(-c4cnccn4)no3)CCNC(=O)CC2)c(OC)n1 (centres undefined),inactive
3,COCCn1ccc2cc(C(=O)Nc3ccc4c(c3)C(=O)N3CCC[C@H]3C(=O)N4)ccc21,inactive
4,CN1CCCN(c2ccc(C(=O)N3CCC(N4CCOCC4)CC3)cn2)CC1,inactive
5,COc1ccccc1CN1C(=O)COC[C@@H]1[C@H](O)c1ccc(NC(=O)c2ccc(C#N)cc2)cc1,39.8 µM (active)
6,O=C(NCC1CCCO1)c1csc(N2CCN(c3ccccc3F)CC2)n1 (centres undefined),89.1 µM (active)
7,O=C(NCc1cccc(C(F)(F)F)c1)c1nn(CCOc2ccccc2)c2c1CNCC2,28.2 µM (active)
8,O=C1OCCN1C1CCN(S(=O)(=O)c2ccccc2)CC1,inactive
9,COc1ccc(S(=O)(=O)N2CCc3c(C(=O)NCCc4ccccn4)cccc32)cc1,44.7 µM (active)
10,CN1Cc2ncnc(N3CCCCC3)c2CN(c2ccccc2)C1=O,inactive
11,Cc1cc(C(=O)N2CCC(N3C(=O)C(OCC4CC4)C34CCOCC4)CC2)nn1C (centres undefined),inactive
12,O=C(NC1C[C@H]2CC[C@@H](C1)N2S(=O)(=O)c1ccc2c(c1)OCCO2)c1ccc(F)cc1 (some centres undefined),inactive
13,CN1Cc2ncnc(NCc3cccs3)c2CN(c2ccccc2)C1=O,inactive
14,O=C(CCC1CCCC1)N1CCN2CCS(=O)(=O)N(C3CC3)C(=O)C2C1 (centres undefined),inactive
15,CCN1c2cc(C(=O)Nc3ccc(SC)cc3)ccc2C(=O)N2CCCCCC21 (centres undefined),22.4 µM (active)
16,O=C(O)c1cccc(-c2ccccn2)c1,inactive
17,COc1ccccc1-n1c(=O)c(C(=O)N2CCN(Cc3ccccc3)CC2)nc2cccnc21,inactive
18,O=C(c1cccc(N2CCNC2=O)c1)N1CC(=O)N(C2CCCCC2)CC(OCc2ccccc2)C1 (centres undefined),inactive
19,CCN1C(=O)Cc2cc(C(=O)NCc3cc(OC)ccc3OC)ccc21,inactive
20,O=C(NC1CCCC1)NC1CC(c2nnc(CO)n2C2CC2)C1 (centres undefined),inactive
